In PubChem BioAssay:

Assay: EMT-state selective cytotoxicity in co-culture – imaging, PC-3E GFP, TEM4-18 mCherry, primary screen (AID 1345086);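 further: cells exposed to compound for 72 h before imaging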
Conditions: PC-3E GFP / TEM4-18 mCherry co-culture, imaging cell counts; measured here: mesenchymal TEM4-18 mCherry cell survival; at 1 µM

With `CN(C)CCC(c1ccccc1)c1ccccn1` (configuration not stated) as the compound, how does the normalised cell number read?
The normalised cell number was 0.95.

For `O=C(O)CCC(=O)c1ccc(-c2ccccc2)cc1`, which normalised cell number is on record?
The normalised cell number was 1.15.

For `CC(=O)Oc1ccc(C(c2ccc(OC(C)=O)cc2)c2ccccn2)cc1`, which normalised cell number is on record?
The normalised cell number was 1.06.

With `CC(C)(Oc1ccc(CCNC(=O)c2ccc(Cl)cc2)cc1)C(=O)O` as the compound, how does the normalised cell number read?
The normalised cell number was 1.25.

For `CCN(CC)CCNC(=O)c1ccc(NC(C)=O)cc1`, which normalised cell number is on record?
Its normalised cell number is 1.13.

Which normalised cell number does the source give for `C=C1c2cccc(O)c2C(O)=C2C(=O)[C@]3(O)C(O)=C(C(N)=O)C(=O)[C@@H](N(C)C)[C@@H]3[C@@H](O)[C@H]12` here?
Its normalised cell number is 0.79.

With `O=C(O)c1cc(O)c(O)c(O)c1` as the compound, how does the normalised cell number read?
The normalised cell number was 1.09.

With `CCn1cc(C(=O)O)c(=O)c2cc3c(cc21)OCO3` as the compound, how does the normalised cell number read?
Its normalised cell number is 1.25.

For `Cc1nnc(SCC2=C(C(=O)O)N3C(=O)[C@@H](NC(=O)Cn4cnnn4)[C@H]3SC2)s1`, which normalised cell number is on record?
The normalised cell number was 1.12.

For `CN1CCC(=C2c3ccccc3Sc3ccccc32)CC1`, which normalised cell number is on record?
The normalised cell number was 1.11.

For `CCCCCCCCCCCCCCCCOP(=O)([O-])OCC[N+](C)(C)C`, which normalised cell number is on record?
Its normalised cell number is 1.06.

With `CNC1(C)C2CCC(C2)C1(C)C` (configuration not stated) as the compound, how does the normalised cell number read?
The normalised cell number was 0.97.

For `CCC(=O)O[C@H]1[C@H](O[C@@H]2[C@@H](C)[C@H](O[C@H]3C[C@@](C)(OC)[C@@H](O)[C@H](C)O3)[C@@H](C)C(=O)O[C@H](CC)[C@@](C)(O)[C@H](O)[C@@H](C)C(=O)[C@H](C)C[C@@]2(C)O)O[C@H](C)C[C@@H]1N(C)C`, which normalised cell number is on record?
Its normalised cell number is 1.12.

Which normalised cell number does the source give for `O=C(O)c1ccccc1OP(=O)(O)O` here?
Its normalised cell number is 1.05.

Which normalised cell number does the source give for `C/C=C1\[C@H]2C=C(C)C[C@]1(N)c1ccc(=O)[nH]c1C2` here?
The normalised cell number was 1.18.

With `CCCCOc1ccc(OCCCN2CCOCC2)cc1` as the compound, how does the normalised cell number read?
The normalised cell number was 0.98.

Which normalised cell number does the source give for `CC(=O)Nc1ccccc1` here?
The normalised cell number was 1.18.
